Source: PubChem BioAssay
H9c2 TAG inh: reduces triacylglycerol accumulation in H9c2 cells | AID 651582 | 230,000 compounds, 0.66% hits | Nile Red lipid (TAG) fluorescence; cells loaded with 200 µM oleic acid | inhibition, % at 12.5 µM;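 active means pattern-corrected inhibition of lipid staining of at least 50% with the nuclear-stain viability signal not falling by more than 50%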;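 further: 0% = DMSO wells and 100% = triacsin C control wells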
MPTP block: blocks calcium-induced mitochondrial swelling | isolated mouse mitochondria, Ca2+ swelling absorbance, 30 min | inhibition, % at 10 µM | 360,000 compounds, 1.4% hits;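 active means inhibition of 50% or more, scaled per plate between neutral and stimulator controls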;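 further: 0% = DMSO wells given calcium and 100% = 1 mM EGTA wells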
NadD inh: inhibitors of Staphylococcus aureus NadD | 360,000 compounds, 0.78% hits | purified NadD enzyme, colorimetric absorbance read-out | inhibition, % at 20 µM | AID 602399; in the data active means inhibition above about 26%
aDG glyco up: alpha-DG glycosylation activation; Pro5-aDG cells, alpha-DG glycosylation AlphaScreen (IIH6); 0% Pro5, 100% B10-LARGE cell signal; activation, % at 10 µM; 360,000 compounds, 0.22% hits;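 active means activation of at least 8% versus controls, or a plate z-score of at least 8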;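 further: Pro5 are CHO cells carrying HIG-tagged alpha-DG that lacks glycosylation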
NadD inh conf: NadD (S. aureus) inhibition, single concentration confirmation. shares compounds with NadD inh. purified S. aureus NadD, colorimetric enzyme assay. inhibition, % at 20 µM. 2,000 compounds, 13% hits. AID 624309; in the data active means inhibition mostly above about 42%, no sharp cut-off; inactive means mostly below about 42%
* marks the source's active call; other numbers are inactive results. Most compounds without a hit are left out; they make up all but 2.7% or so of the library.

How did Fc1ccccc1CNc1ncnc2sccc12 do in these assays?
MPTP block: 24; NadD inh: -3; aDG glyco up: 2

Results for O=C(Cc1csc(Nc2nc(=S)[nH]c3ccccc23)n1)N1CCN(c2cccc(C(F)(F)F)c2)CC1 ?
H9c2 TAG inh: 22; MPTP block: 0; NadD inh: 33*; aDG glyco up: 0; NadD inh conf: 8

Results for Cc1nc(Nc2ccc(Cl)cc2Cl)sc1C(=O)Nc1ccccc1 ?
H9c2 TAG inh: 7; MPTP block: 46; NadD inh: -4; aDG glyco up: 1

How did CCOC(=O)c1c(-c2ccc(-c3ccccc3)cc2)csc1NC(=O)C1C2CCC(O2)C1C(=O)O (configuration not stated) do in these assays?
H9c2 TAG inh: -28; MPTP block: -2; NadD inh: 38*; aDG glyco up: 0; NadD inh conf: 57*

How did Cc1ccc(C)c(S(=O)(=O)N2CCC(c3nc4c(nnn4Cc4ccc5c(c4)OCCO5)c(=O)[nH]3)CC2)c1 do in these assays?
MPTP block: 0; NadD inh: 46*; aDG glyco up: 0; NadD inh conf: 10

Results for CCOc1ccccc1Nc1nc(-c2sc(NC(=O)c3cccc(Cl)c3)nc2C)cs1 ?
H9c2 TAG inh: 16; MPTP block: 1; NadD inh: 55*; aDG glyco up: 0; NadD inh conf: 0

How did CC(C)c1ccc(NC(=O)Nc2cc3sccc3n2C)cc1 do in these assays?
H9c2 TAG inh: 16; MPTP block: 0; NadD inh: 42*; aDG glyco up: 0; NadD inh conf: 27

Results for CCc1ccccc1NC(=O)Nc1ccc(F)cc1 ?
MPTP block: 39; NadD inh: -7; aDG glyco up: 0

What do the screens show for `O=C(COc1ccc(/C=N/NC(=O)c2ccc(O)cc2)cc1)Nc1cccc([N+](=O)[O-])c1`?
H9c2 TAG inh: 1; MPTP block: 0; NadD inh: 28*; aDG glyco up: 0; NadD inh conf: 33

Results for COc1ccc(/C=N/NC(=O)c2ccn[nH]2)cc1COc1ccc([N+](=O)[O-])c(C)c1 ?
H9c2 TAG inh: -14; MPTP block: 3; NadD inh: 31*; aDG glyco up: 0; NadD inh conf: 22

How did O=C(NNC(=O)c1cc2cc(Br)ccc2oc1=O)c1ccc(O)cc1O do in these assays?
H9c2 TAG inh: -15; MPTP block: 6; NadD inh: 29*; aDG glyco up: 1; NadD inh conf: 58*

Results for CCCCCCCSc1nnc(N)s1 ?
H9c2 TAG inh: -13; MPTP block: 4; NadD inh: -3; aDG glyco up: 0

How did Cc1cc(C)c2oc(-c3ccc(C)c(NC(=S)NC(=O)/C=C/c4ccco4)c3)nc2c1 do in these assays?
H9c2 TAG inh: 15; MPTP block: 0; NadD inh: 35*; aDG glyco up: 0; NadD inh conf: -2

How did CCCCN1C2=C(C(=O)CCC2)C(c2ccc(Cl)c(Cl)c2)C2=C1c1ccccc1C2=O (configuration not stated) do in these assays?
H9c2 TAG inh: 60*; MPTP block: 5; NadD inh: 32*; aDG glyco up: 0; NadD inh conf: 8

What do the screens show for `COc1ccc(-c2csc(NC(=O)CSc3n[nH]c(N)n3)n2)cc1`?
H9c2 TAG inh: 2; MPTP block: -2; NadD inh: -11; aDG glyco up: 0

How did Nc1ncnc2c1ncn2[C@@H]1O[C@H](C(=O)N2CCN(Cc3ccccn3)CC2)[C@@H](O)[C@H]1O do in these assays?
MPTP block: 0; NadD inh: -3; aDG glyco up: 0

Results for Brc1ccc(-c2csc(Nc3nc(-c4ccc(Br)cc4)cs3)n2)cc1 ?
MPTP block: 0; NadD inh: 30*; aDG glyco up: 0; NadD inh conf: -1

What do the screens show for `O=C1NC[C@H](Cc2ccccc2)N(C[C@H]2CCCN2C[C@H](Cc2ccc(O)cc2)N2C[C@H](Cc3ccc(O)cc3)N(CC3CCCCCC3)C(=O)C2=O)C1=O`?
H9c2 TAG inh: 2; MPTP block: -1; NadD inh: 33*; aDG glyco up: 0; NadD inh conf: 34

What do the screens show for `O=C(COC(=O)c1c2c(nc3ccccc13)/C(=C\c1ccco1)CC2)NC1CCCC1`?
H9c2 TAG inh: -14; MPTP block: 1; NadD inh: 64*; aDG glyco up: 0; NadD inh conf: 51*

How did Cc1ccc(N2CC(C(=O)Nc3nnc(SCC(=O)Nc4cc(C)on4)s3)CC2=O)cc1 (configuration not stated) do in these assays?
MPTP block: 0; NadD inh: 39*; aDG glyco up: 0; NadD inh conf: 2

Results for CCOc1ccc(C(=O)Nc2cc(-c3nc4ccccc4[nH]3)ccc2C)cc1[N+](=O)[O-] ?
H9c2 TAG inh: 1; MPTP block: 0; NadD inh: 12; aDG glyco up: 0

How did COc1ccc(-c2cc(C#N)nc(N3CCNCC3)n2)cc1 do in these assays?
MPTP block: -3; NadD inh: 45*; aDG glyco up: 1; NadD inh conf: 37

How did COc1cccc(CNC(=O)c2ccccc2NC(=O)C2=C(C)OCCS2)c1OC do in these assays?
MPTP block: 1; NadD inh: -7; aDG glyco up: 0

How did CC(=O)c1cc2c(cc1NC(=O)c1ccc(C)cc1)OCCO2 do in these assays?
MPTP block: 1; NadD inh: -6; aDG glyco up: 0

What do the screens show for `O=C1S/C(=C/c2ccccc2)C(=O)N1CC(O)Cn1c2ccccc2c2ccccc21` (configuration not stated)?
MPTP block: 2; NadD inh: 16; aDG glyco up: 0

Results for Cc1cccc(C)c1NC(=O)COC(=O)c1c2c(nc3ccccc13)/C(=C\c1ccc3c(c1)OCO3)CCC2 ?
MPTP block: 3; NadD inh: 48*; aDG glyco up: 0; NadD inh conf: 6

Results for CN(C)CCCNc1ncnc2scc(-c3ccccc3)c12 ?
H9c2 TAG inh: 19; MPTP block: 10; NadD inh: -1; aDG glyco up: 0

What do the screens show for `CCOc1ccccc1NC(=O)CCCc1ccc(OC)c(C)c1`?
MPTP block: 0; NadD inh: -3; aDG glyco up: 0

Results for O=C(Nc1ccc(F)cc1)Nc1ccc2c(c1)CCC2 ?
H9c2 TAG inh: -4; MPTP block: 23; NadD inh: -8; aDG glyco up: 1

Results for Cc1occc1C(=O)N/N=C/c1cccc2ccccc12 ?
MPTP block: 1; NadD inh: -7; aDG glyco up: 0
